Data from the supplement of paper PMC9694430.

system: LOC_OS05G30820-cb001; test: thermal shift delta Tm vs DMSO control; higher = stronger stabilization (binding); conditions: 12.5 µM; protein concentration 2 µM
Summary of the method: (§1)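 Rice kinase domain constructs were expressed in E. coli, purified, and tested by differential scanning fluorimetry with compound added in DMSO. Each well of a 96-well plate held 19.5 μl of 2 μM kinase in 100 mM potassium phosphate pH 7.5, 150 mM NaCl, 10% glycerol and 5 × SYPRO Orange, and fluorescence was read from 25°C to 95°C at 0.05°C/s. The melting temperature shift is the mean of triplicates, taken against protein with DMSO alone after Boltzmann fitting.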

Row | SMILES | thermal shift delta Tm [°C]
1 | CN1CCN(c2cccc(Nc3nc4c(-c5ccc(S(C)(=O)=O)cc5)cccn4n3)c2)CC1 | 0.63
2 | C[C@@H](NC(=O)c1ncnc(N)c1Cl)c1ncc(C(=O)Nc2cc(C(F)(F)F)c(Cl)cn2)s1 | 0.73
3 | N#CC(=C(/N)Sc1ccccc1N)/C(C#N)=C(\N)Sc1ccccc1N | 0.39
4 | Cc1cc(Nc2cc(N3CCN(C)CC3)nc(/C=C/c3ccccc3)n2)n[nH]1 | 1.8
5 | OCCn1cc(-c2ccc3c(c2)CC/C3=N\O)c(-c2ccncc2)n1 | 0.48
6 | COc1cc2c(c(OC)c1OC)-c1c(cc3c(c1OC)OCO3)CC(C)C(C)C2 (centres undefined) [Schisandrin B (Sch B)] | 0.52
7 | COc1cc(N2CCN(C)CC2)ccc1Nc1nccc(-c2cn(C)c3cnccc23)n1 | 0.38
8 | CN(c1ccccc1CNc1nc(Nc2ccc3c(c2)CC(=O)N3)ncc1C(F)(F)F)S(C)(=O)=O | 4
9 | CNC(=O)c1ccc(Nc2ncc(C(F)(F)F)c(NCc3nccnc3N(C)S(C)(=O)=O)n2)cc1 | 4.15
10 | O=C(O)c1ccc2c3c1cccc3c(=O)n1c3ccccc3nc21 | 0.73
11 | Cc1nc(Nc2n[nH]c3c2CN(C(=O)N[C@H](CN(C)C)c2ccccc2)C3(C)C)c2sccc2n1 | 0.45
12 | C[C@H]1[C@H](C)CC[C@]2(C(=O)O)CC[C@]3(C)C(=CC[C@@H]4[C@@]5(C)C[C@@H](O)[C@H](O)[C@@](C)(CO)[C@@H]5CC[C@]43C)[C@H]12 [Asiatic Acid] | 0.73
13 | COc1ccc(-c2cc3nccn3c(Nc3ncccc3C(N)=O)n2)cc1OC | 0.59
14 | O=C(NCc1ccccc1)c1csc(Nc2ccncn2)n1 [Thiazovivin] | 0.36
15 | COc1cc(Nc2ncc(F)c(Nc3ccc4c(n3)NC(=O)C(C)(C)O4)n2)cc(OC)c1OC [R406 (free base)] | 1.44
16 | Cc1ccc(S(=O)(=O)/C=C/C#N)cc1 | -0.01
17 | O=c1c(O)c(-c2ccc(O)c(O)c2)oc2cc(O)cc(O)c12 [Quercetin] | 0.67
18 | C[C@H]1CNC(=O)c2cnn3ccc(nc23)N[C@H](C)c2cc(F)ccc2O1 | 0.11
19 | C[C@@H](Nc1cc(F)cc(F)c1)c1cc(C(=O)N(C)C)cc2c(=O)cc(N3CCOCC3)oc12 | 0.53

Row | SMILES | thermal shift delta Tm [°C]
20 | Nc1cccc(-c2cc3c(Oc4cccc(O)c4)ncnc3[nH]2)c1 | 1.14
21 | CC[C@H](CO)Nc1nc(NCc2ccccc2)c2ncn(C(C)C)c2n1 [Roscovitine (Seliciclib,CYC202)] | 0.33
22 | CCn1c(=O)c(-c2ccc(Cl)cc2Cl)cc2cnc(Nc3ccc(N4CCNCC4)c(F)c3)nc21 | 0.68
23 | Cc1c[nH]c2nc(Nc3ccc(N4CCN(C)CC4)c(F)c3)nc(-c3cccc(CC#N)c3)c12 | 0.83
24 | N#C/C(=C(/N)Sc1ccc(N)cc1)c1ccccc1C(F)(F)F | 0.55
25 | FC(F)(F)c1ccc(CNc2ccc(Cc3c[nH]c4ncc(Cl)cc34)cn2)cn1 [Pexidartinib (PLX3397)] | 0.74
26 | COc1cc(N2CCC(N(C)C)CC2)ccc1Nc1ncc(Cl)c(Nc2ccccc2P(C)(C)=O)n1 | 1.4
27 | CCN(CC)CCNC(=O)c1c(C)[nH]c(/C=C2\C(=O)Nc3ccc(F)cc32)c1C [Sunitinib Malate] | 0.86
28 | CCC(=O)Nc1cccc(Oc2nc(Nc3ccc(N4CCN(C)CC4)cc3OC)ncc2Cl)c1 | 0.41
29 | Cn1c(Nc2ccc(C(F)(F)F)cc2)nc2cc(Oc3ccnc(-c4ncc(C(F)(F)F)[nH]4)c3)ccc21 | 0.81
30 | CCOc1cc(N2CCC(O)CC2)ccc1Nc1ncc2c(n1)N(C)c1ccccc1C(=O)N2C | 0.48
31 | O=C(O)c1ccc(Nc2ncc3c(n2)-c2ccc(Cl)cc2C(c2c(F)cccc2F)=NC3)cc1 | 0.22
32 | C[C@@H]1CN(C(=O)c2ccc(NC(=O)c3cc(O[C@H](C)c4c(Cl)ccc(F)c4Cl)c(N)nn3)cc2)C[C@H](C)N1 [Ensartinib (X-396)] | 0.45
33 | COc1ccc(F)c(F)c1C(=O)c1cnc(NC2CCN(S(C)(=O)=O)CC2)nc1N | 0.47
34 | N#Cc1cnc(Nc2cc(NC[C@H]3CNCCO3)c(C(F)(F)F)cn2)cn1 | 0.75
35 | O=c1nc(N2CCOCC2)oc2c(-c3cccc4c3sc3ccccc34)cccc12 | -0.09
36 | Cc1nc(Nc2ncc(C(=O)Nc3c(C)cccc3Cl)s2)cc(N2CCN(CCO)CC2)n1 [Dasatinib] | 0.42
37 | Cc1cc(Nc2cc(N3CCN(C)CC3)nc(/C=C/c3ccccc3)n2)n[nH]1 [ENMD-2076 L-(+)-Tartaric acid] | 1.55

system: LOC_OS05G43570-cb004; test: as above; conditions: 12.5 µM; protein concentration 2 µM
Summary of the method: as §1

Row | SMILES | thermal shift delta Tm [°C]
38 | CN1CCN(c2cccc(Nc3nc4c(-c5ccc(S(C)(=O)=O)cc5)cccn4n3)c2)CC1 | 0.2
39 | C[C@@H](NC(=O)c1ncnc(N)c1Cl)c1ncc(C(=O)Nc2cc(C(F)(F)F)c(Cl)cn2)s1 | 0.28
40 | N#CC(=C(/N)Sc1ccccc1N)/C(C#N)=C(\N)Sc1ccccc1N | 0.33
41 | Cc1cc(Nc2cc(N3CCN(C)CC3)nc(/C=C/c3ccccc3)n2)n[nH]1 | 0.82
42 | OCCn1cc(-c2ccc3c(c2)CC/C3=N\O)c(-c2ccncc2)n1 | 0.5
43 | COc1cc2c(c(OC)c1OC)-c1c(cc3c(c1OC)OCO3)CC(C)C(C)C2 (centres undefined) [Schisandrin B (Sch B)] | 0.14
44 | COc1cc(N2CCN(C)CC2)ccc1Nc1nccc(-c2cn(C)c3cnccc23)n1 | 0.32
45 | CN(c1ccccc1CNc1nc(Nc2ccc3c(c2)CC(=O)N3)ncc1C(F)(F)F)S(C)(=O)=O | 0.97
46 | CNC(=O)c1ccc(Nc2ncc(C(F)(F)F)c(NCc3nccnc3N(C)S(C)(=O)=O)n2)cc1 | 0.69
47 | O=C(O)c1ccc2c3c1cccc3c(=O)n1c3ccccc3nc21 | 0.15
48 | Cc1nc(Nc2n[nH]c3c2CN(C(=O)N[C@H](CN(C)C)c2ccccc2)C3(C)C)c2sccc2n1 | 1.95
49 | C[C@H]1[C@H](C)CC[C@]2(C(=O)O)CC[C@]3(C)C(=CC[C@@H]4[C@@]5(C)C[C@@H](O)[C@H](O)[C@@](C)(CO)[C@@H]5CC[C@]43C)[C@H]12 [Asiatic Acid] | 1.08
50 | COc1ccc(-c2cc3nccn3c(Nc3ncccc3C(N)=O)n2)cc1OC | 0.69
51 | O=C(NCc1ccccc1)c1csc(Nc2ccncn2)n1 [Thiazovivin] | 1.22
52 | COc1cc(Nc2ncc(F)c(Nc3ccc4c(n3)NC(=O)C(C)(C)O4)n2)cc(OC)c1OC [R406 (free base)] | 0.79
53 | Cc1ccc(S(=O)(=O)/C=C/C#N)cc1 | -0.14
54 | O=c1c(O)c(-c2ccc(O)c(O)c2)oc2cc(O)cc(O)c12 [Quercetin] | 1.19
55 | C[C@H]1CNC(=O)c2cnn3ccc(nc23)N[C@H](C)c2cc(F)ccc2O1 | 0.56
56 | C[C@@H](Nc1cc(F)cc(F)c1)c1cc(C(=O)N(C)C)cc2c(=O)cc(N3CCOCC3)oc12 | 0.2

Row | SMILES | thermal shift delta Tm [°C]
57 | Nc1cccc(-c2cc3c(Oc4cccc(O)c4)ncnc3[nH]2)c1 | 0.77
58 | CC[C@H](CO)Nc1nc(NCc2ccccc2)c2ncn(C(C)C)c2n1 [Roscovitine (Seliciclib,CYC202)] | 0.28
59 | CCn1c(=O)c(-c2ccc(Cl)cc2Cl)cc2cnc(Nc3ccc(N4CCNCC4)c(F)c3)nc21 | 0.35
60 | Cc1c[nH]c2nc(Nc3ccc(N4CCN(C)CC4)c(F)c3)nc(-c3cccc(CC#N)c3)c12 | 1.16
61 | N#C/C(=C(/N)Sc1ccc(N)cc1)c1ccccc1C(F)(F)F | -0.02
62 | FC(F)(F)c1ccc(CNc2ccc(Cc3c[nH]c4ncc(Cl)cc34)cn2)cn1 [Pexidartinib (PLX3397)] | 0.8
63 | COc1cc(N2CCC(N(C)C)CC2)ccc1Nc1ncc(Cl)c(Nc2ccccc2P(C)(C)=O)n1 | 0.32
64 | CCN(CC)CCNC(=O)c1c(C)[nH]c(/C=C2\C(=O)Nc3ccc(F)cc32)c1C [Sunitinib Malate] | 0.2
65 | CCC(=O)Nc1cccc(Oc2nc(Nc3ccc(N4CCN(C)CC4)cc3OC)ncc2Cl)c1 | 0.44
66 | Cn1c(Nc2ccc(C(F)(F)F)cc2)nc2cc(Oc3ccnc(-c4ncc(C(F)(F)F)[nH]4)c3)ccc21 | 3.24
67 | CCOc1cc(N2CCC(O)CC2)ccc1Nc1ncc2c(n1)N(C)c1ccccc1C(=O)N2C | 0.23
68 | O=C(O)c1ccc(Nc2ncc3c(n2)-c2ccc(Cl)cc2C(c2c(F)cccc2F)=NC3)cc1 | 0.24
69 | C[C@@H]1CN(C(=O)c2ccc(NC(=O)c3cc(O[C@H](C)c4c(Cl)ccc(F)c4Cl)c(N)nn3)cc2)C[C@H](C)N1 [Ensartinib (X-396)] | 0.3
70 | COc1ccc(F)c(F)c1C(=O)c1cnc(NC2CCN(S(C)(=O)=O)CC2)nc1N | 0.11
71 | N#Cc1cnc(Nc2cc(NC[C@H]3CNCCO3)c(C(F)(F)F)cn2)cn1 | 0.11
72 | O=c1nc(N2CCOCC2)oc2c(-c3cccc4c3sc3ccccc34)cccc12 | -0.65
73 | Cc1nc(Nc2ncc(C(=O)Nc3c(C)cccc3Cl)s2)cc(N2CCN(CCO)CC2)n1 [Dasatinib] | 0.75
74 | Cc1cc(Nc2cc(N3CCN(C)CC3)nc(/C=C/c3ccccc3)n2)n[nH]1 [ENMD-2076 L-(+)-Tartaric acid] | 0.7
